L major viab: reduces viability of Leishmania major promastigotes | resazurin fluorescence viability | inhibition, % at 10 µM | actives 9% (n = 200,000) | AID 1063; in the data active = inhibition above about 50%;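 also: promastigotes grown with compound for 44 hours at 28 °C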
Cl transport mod: modulators of human KCC2 chloride dependent transport; KCC2 cells, thallium flux FluoZin-2 fluorescence; B-score of Tl+ flux slope (higher = more flux/activation; lower = inhibition) at 10 µM; actives 2.2% (n = 190,000); Q9H2X9;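 active = thallium flux slope and its plate-corrected score both differing from the plate sample mean at a set confidence after two filtering rounds, in either direction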;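 also: slope of fluorescence scaled to starting intensity during 10 to 20 s after thallium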
Insulin prom up: MIN6 insulin promoter up-regulation; z-score at 5 µM; MIN6 insulin promoter-GFP reporter, high-content imaging; stronger effect = higher value; actives 0.3% (n = 190,000);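 active = z-score above 3 at 5 µM with at least 500 cells counted in the well; inconclusive = wells under 500 cells, flagged as cytotoxic or low count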
WT yeast gro inh: growth inhibition of WT yeast, mitochondrial fusion screen | actives 2.1% (n = 190,000) | AID 1362 | mitochondrial fusion phenotypic screen, WT strain | inhibition, % at 10 µM; in the data active = inhibition above about 58%; tested in S. cerevisiae
ROMK mod: modulators of human ROMK potassium channel | P48048 | Tet-inducible ROMK, thallium flux fluorescence; actives lie on both sides | B-score at 10 µM | actives 2% (n = 130,000) | AID 1918;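 active = signal ratio slope over the read window, or its plate-corrected B-score, at least 3 SD from the plate mean, either direction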;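 also: B-score of the F/F0 ratio slope over 7 to 12 s after thallium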
Target sequence (P48048 whole entry, looked up): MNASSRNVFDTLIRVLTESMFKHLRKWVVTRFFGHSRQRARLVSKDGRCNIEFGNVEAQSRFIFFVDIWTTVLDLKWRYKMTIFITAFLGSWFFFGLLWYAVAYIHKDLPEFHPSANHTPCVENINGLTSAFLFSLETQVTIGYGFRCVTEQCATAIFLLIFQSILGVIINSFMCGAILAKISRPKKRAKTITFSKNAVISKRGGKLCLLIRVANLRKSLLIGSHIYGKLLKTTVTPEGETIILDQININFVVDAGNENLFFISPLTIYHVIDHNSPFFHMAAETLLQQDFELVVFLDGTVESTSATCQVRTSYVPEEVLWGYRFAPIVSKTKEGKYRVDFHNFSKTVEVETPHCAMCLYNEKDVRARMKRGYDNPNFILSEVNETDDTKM
Insulin prom inh: TRM-6 insulin promoter activity inhibition | inhibition, % at 2 µM | TRM-6 cells (human fetal islet line), insulin promoter-eGFP reporter, imaging; reporter expression induced with tamoxifen | actives 0.9% (n = 130,000);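 active = inhibition above the mean plus 3 SD, with well images judged a real hit on visual review, cut at about 60% in these data, passing the limit was not always enough; inconclusive = inhibition over the cutoff but images rejected on review; inactive = inhibition not above the cutoff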
KCC2 sec1: KCC2 (human) modulation, secondary assay | shares compounds with Cl transport mod | HEK293-KCC2, thallium flux, FluoZin2 fluorescence; stronger effect = higher value | normalised thallium flux (F/F0 slope) at 10 µM | actives 15% (n = 3,700);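 active = thallium flux slope above the same plate's solvent-only control mean plus 3 SD; inconclusive = the two replicate wells disagree; inactive = no significant difference from solvent-only control wells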
KCC2 bumet counter: thallium flux despite bumetanide block in KCC2 cells, secondary assay 3; shares compounds with Cl transport mod; HEK293-KCC2 + bumetanide/ouabain, thallium flux FluoZin2; stronger effect = higher value; normalized thallium flux at 10 µM; actives 49% (n = 3,700); AID 1714;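 active = thallium entry rate above the same plate's blocked-transporter control wells by more than 3 SD; inconclusive = the two repeat wells disagree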;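 also: raw slope of fluorescence over initial fluorescence between 10 and 20 s after thallium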
KCC2 sec2: confirmation of human KCC2 transport modulators; shares compounds with Cl transport mod; normalized thallium flux at 10 µM; HEK293-KCC2, thallium flux FluoZin2 fluorescence; actives lie on both sides; F/F0 rise rate, 10–20 s post-thallium; actives 23% (n = 3,700); AID 1715;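 active = thallium flux slope more than 3 SD above or below the plate's solvent-only control mean, mostly below; inconclusive = the two repeat wells disagreed; inactive = no significant shift from solvent-only controls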;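 also: raw slope with 0.1% DMSO as baseline and bumetanide as block control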
HEK293 Tl flux: counter-screen for KCC2 modulators: effect in parental HEK293 cells. shares compounds with Cl transport mod. thallium flux FluoZin2, ouabain; baseline-ratio fluorescence slope, 10–20 s after thallium. thallium flux rate (normalised fluorescence) at 10 µM. actives 46% (n = 3,700);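 active = thallium flux rate significantly above the same plate's solvent-only control wells, beyond their mean plus 3 SD; inconclusive = the two replicate wells gave conflicting results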
KCC2 retest ouab: KCC2 (human) modulation, ouabain retest; shares compounds with Cl transport mod; HEK293-KCC2, thallium flux FluoZin2 fluorescence; bidirectional: low = inhibitor, high = activator; raw Tl+ flux slope (below DMSO = inhibition, above = activation) at 10 µM; actives 48% (n = 3,700); AID 1717;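 active = thallium flux slope beyond 3 SD from same-plate DMSO control mean in most replicates, usually higher, sometimes lower; inconclusive = repeat tests gave conflicting results; inactive = no significant difference from controls in most replicates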;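 also: slope of initial-normalized fluorescence between seconds 10 and 20 after thallium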
HEK counter2: acts in parental HEK cells, second KCC2 counter-screen; shares compounds with Cl transport mod; thallium flux slope at 10 µM; actives 33% (n = 3,700); AID 1718; HEK293 parental, thallium flux FluoZin-2 fluorescence slope;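 active = thallium flux slope above the same plate's solvent-control mean plus 3 SD in both duplicate wells; inconclusive = duplicate wells that disagreed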;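 also: run without ouabain in cells lacking the KCC2 cotransporter; slope of fluorescence scaled to its starting value between 10 and 20 s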
* marks the source's active call; other numbers are inactive results; ? = inconclusive; . = no result given. Most compounds without a hit are left out; they make up all but 12% or so of the library.

SMILES | L major viab | Cl transport mod | Insulin prom up | WT yeast gro inh | ROMK mod | Insulin prom inh | KCC2 sec1 | KCC2 bumet counter | KCC2 sec2 | HEK293 Tl flux | KCC2 retest ouab | HEK counter2
COc1cc(/C=C2\SC(=O)NC2=O)ccc1Oc1ccc([N+](=O)[O-])cc1[N+](=O)[O-] | 44 | -4.2* | -0.06 | 19 | 2 | . | 0.0074 | 0.01* | 0.028 | 0.0071 | 0.018 | 0.011
CC(C)Cc1cc(C(=O)Nc2sc3c(c2C#N)CCC3)no1 | -8 | 4.8* | 0 | 10 | . | . | 0.0064 | 0.017* | 0.033 | 0.017* | 0.027* | 0.014*
COc1ccc(CCNC(=O)CSc2nc(C)nc3c2c(=O)n(C)c(=O)n3C)cc1OC | . | . | 2.5 | . | . | . | . | . | . | . | . | .
CCNc1nc(OC)nc(Oc2ccc(C(=O)OC)cc2)n1 | -2 | -0.38 | 1.1 | -12 | . | -37 | . | . | . | . | . | .
CCCC1=NN2C(=N)/C(=C\c3cc(C)n(-c4cc(C)cc(C)c4)c3C)C(=O)N=C2S1 | 45 | 12* | 0.83 | 14 | 0.35 | 3 | 0.01 | 0.015* | 0.034 | ? | 0.025* | 0.013
CCOC(=O)/C(C#N)=C/c1cn(CCC(=O)O)nc1-c1cccc(Cl)c1 | -6 | 0.041 | 0 | -18 | 0.00022 | . | . | . | . | . | . | .
O=C(Nn1c(O)c(C=C2N=c3ccccc3=N2)sc1=S)c1ccccc1Cl | -8 | -4.4* | . | -9 | . | 13 | 0.017 | 0.0048 | 0.02* | 0.0077 | 0.014 | 0.012
O=C(/C=N/NC(=O)c1ccccc1Br)c1ccccc1 | 1 | 8* | 0.23 | -5 | 0.11 | -76 | 0.0068 | 0.019* | 0.031 | 0.02* | ? | 0.018*
O=C(Nc1cccnc1)c1ccc(CN2CCc3ccccc3C2)cc1 | 6 | -0.34 | 0.01 | 8 | . | . | . | . | . | . | . | .
CSc1cccc(NC(=O)C(C)C)c1 | 8 | -0.36 | 0.68 | 9 | -0.73 | . | . | . | . | . | . | .
CCOC(=O)c1cnc(SC)nc1Sc1ccccc1 | -5 | . | 0.74 | 24 | 1.7 | 18 | 0.0093 | 0.0069 | 0.033 | 0.0075 | 0.019 | 0.011
Cc1nc(NC(C)c2ccccc2)c2c3c(sc2n1)CCC3 (stereo not given) | 38 | -6.3* | -0.1 | 32 | -0.67 | 3 | 0.0061 | 0.0042 | 0.03 | 0.0071 | 0.019 | 0.01
O=C(CN1C(=O)COc2ccccc21)N1CCCc2ccccc21 | -3 | 0.88 | 0.14 | -9 | -0.0037 | . | . | . | . | . | . | .
CCOc1ccc(/C=C2\SC(=S)NC2=O)cc1OC | 3 | 9.4* | -0.4 | 44 | -0.046 | . | 0.013* | 0.02* | ? | 0.016* | 0.023 | 0.012*
CC(C)Cn1cc(C(=O)N2CCN(c3ccccn3)CC2)c2c3ccccc3n(C)c2c1=O | 9 | . | 0.11 | 5 | . | . | 0.009 | 0.0059 | 0.03 | 0.0068 | 0.034 | 0.01
CCOC(=O)C(C)Sc1snnc1C (stereo not given) | -10 | . | . | . | . | 11 | . | . | . | . | . | .
Cc1sc(N/N=C/c2cccnc2)nc1-c1ccc(Cl)cc1 | -4 | . | 0.08 | 7 | . | -21 | . | . | . | . | . | .
CC1CCCCN1S(=O)(=O)c1ccc(C(=O)Nc2nnc(-c3ccccc3Cl)o2)cc1 (stereo not given) | 99* | 17* | -1.3 | 22 | -0.62 | . | 0.014* | 0.053* | 0.034 | ? | 0.042* | ?
O=C(CCCn1c(=O)oc2ccccc21)N1CCc2ccccc2C1 | -5 | . | 0.11 | 0 | 0.027 | . | 0.0082 | 0.0061 | 0.032 | 0.007 | 0.018* | 0.01
O=C(CNC(=O)c1cccs1)OCC(=O)c1cccs1 | -7 | -0.73 | -0.53 | -8 | -0.12 | -36 | . | . | . | . | . | .
CC(=O)Nc1ccc(S(=O)(=O)Nc2nc3ccccc3nc2Sc2nncn2C)cc1 | -5 | . | 0.91 | 5 | 0.16 | 10 | . | . | . | . | . | .
[O-][n+]1cccc2c(Br)cc(Br)c(O)c21 | -5 | 29* | 0.45 | -10 | -0.31 | 64 | 0.0071 | 0.073* | 0.047* | 0.047* | 0.064* | 0.034*
O=C(Nc1ccc(-c2nc3ccccc3[nH]2)cc1)c1ccccc1NS(=O)(=O)c1ccc(F)cc1 | -9 | -4.6* | -0.1 | -9 | 0.22 | . | 0.0077 | 0.0042 | 0.029 | 0.0073 | 0.015* | 0.01
CCOc1ccc(/C=C2\SC(=S)N(NS(=O)(=O)c3ccc(C)cc3)C2=O)cc1OC | . | 24* | 0.11 | . | . | . | 0.0065 | 0.039* | 0.029 | 0.021* | ? | 0.014*
COC(=O)c1cc(CNC(=O)c2cccc(Cl)c2)ccc1OC | 7 | 0.97 | -0.09 | -7 | . | . | . | . | . | . | . | .
SMILES | L major viab | Cl transport mod | Insulin prom up | WT yeast gro inh | ROMK mod | Insulin prom inh | KCC2 sec1 | KCC2 bumet counter | KCC2 sec2 | HEK293 Tl flux | KCC2 retest ouab | HEK counter2
O=C(CN1CCCCC1)n1c2ccccc2c2ccccc21 | . | -1.3 | 0.23 | . | . | . | . | . | . | . | . | .
O=C(NC1CCc2ccccc21)c1cc(COc2ccc(F)cc2F)on1 (stereo not given) | 23 | . | 0.26 | 24 | 0.28 | . | . | . | . | . | . | .
Cc1ccc(-n2c(=S)[nH]c3c(oc4ccccc43)c2=O)cc1C | 6 | 5.7* | -0.02 | 4 | . | . | 0.017* | 0.04* | 0.03 | 0.018* | 0.029* | 0.012*
COc1ccc2c(c1)-c1c(ssc1=S)C(C)(C)N2 | 21 | . | . | 12 | . | 67 | . | . | . | . | . | .
Cc1ccc2c(Cl)cc(Cl)c(OCC(=O)NC(C)(C)C)c2n1 | 6 | 6.9* | . | 56 | -0.65 | . | 0.01 | 0.031* | 0.03 | 0.018* | 0.032* | ?
CC(=O)NCCNC(=O)c1ccc(-n2c(C)ccc2C)cc1 | 2 | 0.35 | -0.34 | -10 | 1.3 | . | . | . | . | . | . | .
COc1cc(/C=N/NC(=O)c2ccc(CN3c4cccc5cccc(c45)S3(=O)=O)cc2)cc(OC)c1O | -8 | -0.78 | -0.66 | -5 | 0.79 | . | . | . | . | . | . | .
O=C(O)C(=O)/C(=C\c1cccc(Cl)c1)c1ccc2ccccc2n1 | -5 | 11* | 1 | 22 | -1.2 | . | 0.0062 | 0.022* | 0.033 | 0.023* | ? | 0.016*
COC(=O)c1cc(Sc2cccc(Cl)c2Cl)ccn1 | 1 | -2.9* | -0.34 | 30 | -1.2 | 0 | 0.0069 | 0.0044 | ? | 0.0061* | 0.014* | 0.01
